# Legend:
# Experiment in all cases: SPOT peptide array binding signal intensity (averaged, normalized) (arbitrary units (background-subtracted, floor 0; scale differs between SH3 domains)); higher = stronger binding of the SH3 domain to the peptide
# CaNbp2 = target: CaNbp2
# Procedure, shortened: (§1)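 Peptides were synthetic 15-mers on cellulose membranes, with every cysteine replaced by serine. They were incubated overnight at 4°C with GST-SH3 domains from four yeast species at 10 μg/ml in TBS-based blocking buffer. Binding signal, the replicate-averaged normalized and background-subtracted spot intensity, is in arbitrary units that differ between domains.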
# CaRvs167 = target: CaRvs167
# Procedure, shortened: as §1
# CaRvs167-3 = target: CaRvs167-3
# Procedure, shortened: as §1
# CaSho1 = target: CaSho1
# Procedure, shortened: as §1
# CaSla1-D1-D2 = target: CaSla1-D1-D2
# Procedure, shortened: as §1
# CaSla1-D3 = target: CaSla1-D3
# Procedure, shortened: as §1
# ScAbp1 = target: ScAbp1
# Procedure, shortened: as §1
# ScBbc1 = target: ScBbc1
# Procedure, shortened: as §1
# ScBem1-D1 = target: ScBem1-D1
# Procedure, shortened: as §1
# ScBzz1-D1 = target: ScBzz1-D1
# Procedure, shortened: as §1
# ScBzz1-D2 = target: ScBzz1-D2
# Procedure, shortened: as §1
# ScCyk3 = target: ScCyk3
# Procedure, shortened: as §1
# ScFus1 = target: ScFus1
# Procedure, shortened: as §1
# ScHof1 = target: ScHof1
# Procedure, shortened: as §1
# ScHse1 = target: ScHse1
# Procedure, shortened: as §1
# ScLsb1 = target: ScLsb1
# Procedure, shortened: as §1
# ScLsb2 = target: ScLsb2
# Procedure, shortened: as §1
# ScLsb3 = target: ScLsb3
# Procedure, shortened: as §1
# ScLsb4 = target: ScLsb4
# Procedure, shortened: as §1
# ScMyo3 = target: ScMyo3
# Procedure, shortened: as §1
# ScMyo5 = target: ScMyo5
# Procedure, shortened: as §1
# ScNbp2 = target: ScNbp2
# Procedure, shortened: as §1
# ScPex13 = target: ScPex13
# Procedure, shortened: as §1
# ScRvs167 = target: ScRvs167
# Procedure, shortened: as §1
# ScSho1 = target: ScSho1
# Procedure, shortened: as §1
# ScSla1-D1-D2 = target: ScSla1-D1-D2
# Procedure, shortened: as §1
# ScSla1-D3 = target: ScSla1-D3
# Procedure, shortened: as §1
# SpAbp1-D1 = target: SpAbp1-D1
# Procedure, shortened: as §1
# SpBbc1 = target: SpBbc1
# Procedure, shortened: as §1
# SpBzz1-D1 = target: SpBzz1-D1
# Procedure, shortened: as §1
# SpBzz1-D2 = target: SpBzz1-D2
# Procedure, shortened: as §1
# SpCyk3 = target: SpCyk3
# Procedure, shortened: as §1
# SpHof1 = target: SpHof1
# Procedure, shortened: as §1
# SpHof1-2 = target: SpHof1-2
# Procedure, shortened: as §1
# SpHof1-3 = target: SpHof1-3
# Procedure, shortened: as §1
# SpHse1 = target: SpHse1
# Procedure, shortened: as §1
# SpLsb1 = target: SpLsb1
# Procedure, shortened: as §1
# SpLsb4 = target: SpLsb4
# Procedure, shortened: as §1
# SpMyo1 = target: SpMyo1
# Procedure, shortened: as §1
# SpNbp2 = target: SpNbp2
# Procedure, shortened: as §1
# SpPex13 = target: SpPex13
# Procedure, shortened: as §1
# SpRvs167 = target: SpRvs167
# Procedure, shortened: as §1
# SpSla1-D1-D2 = target: SpSla1-D1-D2
# Procedure, shortened: as §1
# SpSla1-D3 = target: SpSla1-D3
# Procedure, shortened: as §1
# AgAbp1 = target: AgAbp1
# Procedure, shortened: as §1
# AgBbc1 = target: AgBbc1
# Procedure, shortened: as §1
# AgBem1-D1 = target: AgBem1-D1
# Procedure, shortened: as §1
# AgBzz1-D1 = target: AgBzz1-D1
# Procedure, shortened: as §1
# AgBzz1-D2 = target: AgBzz1-D2
# Procedure, shortened: as §1
# AgCyk3 = target: AgCyk3
# Procedure, shortened: as §1
# AgFus1 = target: AgFus1
# Procedure, shortened: as §1
# AgHof1 = target: AgHof1
# Procedure, shortened: as §1
# AgHse1 = target: AgHse1
# Procedure, shortened: as §1
# AgLsb1 = target: AgLsb1
# Procedure, shortened: as §1
# AgLsb4 = target: AgLsb4
# Procedure, shortened: as §1
# AgMyo5 = target: AgMyo5
# Procedure, shortened: as §1
# AgNbp2 = target: AgNbp2
# Procedure, shortened: as §1
# AgRvs167 = target: AgRvs167
# Procedure, shortened: as §1
# AgSho1 = target: AgSho1
# Procedure, shortened: as §1
# AgSla1-D1-D2 = target: AgSla1-D1-D2
# Procedure, shortened: as §1
# AgSla1-D3 = target: AgSla1-D3
# Procedure, shortened: as §1
# CaAbp1-D1 = target: CaAbp1-D1
# Procedure, shortened: as §1
# CaAbp1-D2 = target: CaAbp1-D2
# Procedure, shortened: as §1
# CaBbc1 = target: CaBbc1
# Procedure, shortened: as §1
# CaBem1-D1 = target: CaBem1-D1
# Procedure, shortened: as §1
# CaBzz1-D1 = target: CaBzz1-D1
# Procedure, shortened: as §1
# CaBzz1-D2 = target: CaBzz1-D2
# Procedure, shortened: as §1
# CaCyk3 = target: CaCyk3
# Procedure, shortened: as §1
# CaFus1 = target: CaFus1
# Procedure, shortened: as §1
# CaHof1 = target: CaHof1
# Procedure, shortened: as §1
# CaHse1 = target: CaHse1
# Procedure, shortened: as §1
# CaLsb1 = target: CaLsb1
# Procedure, shortened: as §1
# CaLsb4 = target: CaLsb4
# Procedure, shortened: as §1
# CaMyo5 = target: CaMyo5
# Procedure, shortened: as §1
binder,measurement,setting,value
LFMKGTPEFPKSGFS,SPOT peptide array binding signal intensity,CaNbp2,611
same,SPOT peptide array binding signal intensity,CaRvs167,75
same,SPOT peptide array binding signal intensity,CaRvs167-3,1.5
same,SPOT peptide array binding signal intensity,CaSho1,1200
same,SPOT peptide array binding signal intensity,CaSla1-D1-D2,90
same,SPOT peptide array binding signal intensity,CaSla1-D3,289
same,SPOT peptide array binding signal intensity,ScAbp1,6.5
same,SPOT peptide array binding signal intensity,ScBbc1,≤ 0
same,SPOT peptide array binding signal intensity,ScBem1-D1,16
same,SPOT peptide array binding signal intensity,ScBzz1-D1,20.5
same,SPOT peptide array binding signal intensity,ScBzz1-D2,11.5
same,SPOT peptide array binding signal intensity,ScCyk3,1
same,SPOT peptide array binding signal intensity,ScFus1,738
same,SPOT peptide array binding signal intensity,ScHof1,≤ 0
same,SPOT peptide array binding signal intensity,ScHse1,17.5
same,SPOT peptide array binding signal intensity,ScLsb1,19
same,SPOT peptide array binding signal intensity,ScLsb2,≤ 0
same,SPOT peptide array binding signal intensity,ScLsb3,197
same,SPOT peptide array binding signal intensity,ScLsb4,92.5
same,SPOT peptide array binding signal intensity,ScMyo3,21
same,SPOT peptide array binding signal intensity,ScMyo5,2
same,SPOT peptide array binding signal intensity,ScNbp2,212
same,SPOT peptide array binding signal intensity,ScPex13,394
same,SPOT peptide array binding signal intensity,ScRvs167,32
same,SPOT peptide array binding signal intensity,ScSho1,658
same,SPOT peptide array binding signal intensity,ScSla1-D1-D2,176
same,SPOT peptide array binding signal intensity,ScSla1-D3,490
same,SPOT peptide array binding signal intensity,SpAbp1-D1,52.5
same,SPOT peptide array binding signal intensity,SpBbc1,≤ 0
same,SPOT peptide array binding signal intensity,SpBzz1-D1,140
same,SPOT peptide array binding signal intensity,SpBzz1-D2,16.5
same,SPOT peptide array binding signal intensity,SpCyk3,≤ 0
same,SPOT peptide array binding signal intensity,SpHof1,19
same,SPOT peptide array binding signal intensity,SpHof1-2,18.8
same,SPOT peptide array binding signal intensity,SpHof1-3,78
same,SPOT peptide array binding signal intensity,SpHse1,335
same,SPOT peptide array binding signal intensity,SpLsb1,≤ 0
same,SPOT peptide array binding signal intensity,SpLsb4,629
same,SPOT peptide array binding signal intensity,SpMyo1,22.8
same,SPOT peptide array binding signal intensity,SpNbp2,100
same,SPOT peptide array binding signal intensity,SpPex13,28
same,SPOT peptide array binding signal intensity,SpRvs167,30.8
same,SPOT peptide array binding signal intensity,SpSla1-D1-D2,8
same,SPOT peptide array binding signal intensity,SpSla1-D3,253
NSVPIMPTLPPRPYI,SPOT peptide array binding signal intensity,AgAbp1,≤ 0
same,SPOT peptide array binding signal intensity,AgBbc1,394
same,SPOT peptide array binding signal intensity,AgBem1-D1,102
same,SPOT peptide array binding signal intensity,AgBzz1-D1,21
same,SPOT peptide array binding signal intensity,AgBzz1-D2,≤ 0
same,SPOT peptide array binding signal intensity,AgCyk3,9.5
same,SPOT peptide array binding signal intensity,AgFus1,20.5
same,SPOT peptide array binding signal intensity,AgHof1,118
same,SPOT peptide array binding signal intensity,AgHse1,320
same,SPOT peptide array binding signal intensity,AgLsb1,26
same,SPOT peptide array binding signal intensity,AgLsb4,2370
same,SPOT peptide array binding signal intensity,AgMyo5,71.5
same,SPOT peptide array binding signal intensity,AgNbp2,192
same,SPOT peptide array binding signal intensity,AgRvs167,50.2
same,SPOT peptide array binding signal intensity,AgSho1,21
same,SPOT peptide array binding signal intensity,AgSla1-D1-D2,≤ 0
same,SPOT peptide array binding signal intensity,AgSla1-D3,≤ 0
same,SPOT peptide array binding signal intensity,CaAbp1-D1,≤ 0
same,SPOT peptide array binding signal intensity,CaAbp1-D2,5
same,SPOT peptide array binding signal intensity,CaBbc1,1090
same,SPOT peptide array binding signal intensity,CaBem1-D1,162
same,SPOT peptide array binding signal intensity,CaBzz1-D1,103
same,SPOT peptide array binding signal intensity,CaBzz1-D2,3
same,SPOT peptide array binding signal intensity,CaCyk3,120
same,SPOT peptide array binding signal intensity,CaFus1,293
same,SPOT peptide array binding signal intensity,CaHof1,15
same,SPOT peptide array binding signal intensity,CaHse1,310
same,SPOT peptide array binding signal intensity,CaLsb1,3.25
same,SPOT peptide array binding signal intensity,CaLsb4,2280
same,SPOT peptide array binding signal intensity,CaMyo5,27.5
same,SPOT peptide array binding signal intensity,CaNbp2,400
same,SPOT peptide array binding signal intensity,CaRvs167,423
same,SPOT peptide array binding signal intensity,CaRvs167-3,≤ 0
same,SPOT peptide array binding signal intensity,CaSho1,260
same,SPOT peptide array binding signal intensity,CaSla1-D1-D2,52
same,SPOT peptide array binding signal intensity,CaSla1-D3,46
same,SPOT peptide array binding signal intensity,ScAbp1,≤ 0
same,SPOT peptide array binding signal intensity,ScBbc1,128
same,SPOT peptide array binding signal intensity,ScBem1-D1,≤ 0
same,SPOT peptide array binding signal intensity,ScBzz1-D1,3
same,SPOT peptide array binding signal intensity,ScBzz1-D2,1
same,SPOT peptide array binding signal intensity,ScCyk3,≤ 0
same,SPOT peptide array binding signal intensity,ScFus1,40.5
same,SPOT peptide array binding signal intensity,ScHof1,252
same,SPOT peptide array binding signal intensity,ScHse1,26.5
same,SPOT peptide array binding signal intensity,ScLsb1,380
same,SPOT peptide array binding signal intensity,ScLsb2,128
same,SPOT peptide array binding signal intensity,ScLsb3,3460
same,SPOT peptide array binding signal intensity,ScLsb4,2610
same,SPOT peptide array binding signal intensity,ScMyo3,668
same,SPOT peptide array binding signal intensity,ScMyo5,107
same,SPOT peptide array binding signal intensity,ScNbp2,210
same,SPOT peptide array binding signal intensity,ScPex13,1530
same,SPOT peptide array binding signal intensity,ScRvs167,834
same,SPOT peptide array binding signal intensity,ScSho1,154
same,SPOT peptide array binding signal intensity,ScSla1-D1-D2,2
same,SPOT peptide array binding signal intensity,ScSla1-D3,72
same,SPOT peptide array binding signal intensity,SpAbp1-D1,≤ 0
same,SPOT peptide array binding signal intensity,SpBbc1,50
same,SPOT peptide array binding signal intensity,SpBzz1-D1,78
